The source of these data is PubChem BioAssay AID2018 (Sanford-Burnham Center for Chemical Genomics, 2009).

Out of some 1,200 compounds screened, about 600 (50%) were called active. No stated cut-off is given here; in the data, active means inhibition above about 42%; inactive means the rest. The set was probably picked from earlier hits. The list shows a part of the results. Results with a measured potency or affinity are listed apart.

Sequence of SUMO-conjugating enzyme UBC9 (Homo sapiens) (P63279 whole entry, looked up): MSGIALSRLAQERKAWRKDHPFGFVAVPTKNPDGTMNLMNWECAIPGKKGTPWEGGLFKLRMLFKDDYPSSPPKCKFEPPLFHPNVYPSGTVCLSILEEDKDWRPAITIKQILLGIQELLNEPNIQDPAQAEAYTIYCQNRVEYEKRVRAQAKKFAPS

This test addresses SUMO-conjugating enzyme UBC9 (Homo sapiens) (UniProt P63279). Put plainly: blockers of UBC9-mediated SUMO conjugation – biochemical, AlphaScreen, SUMOylation inhibitor project, confirmation (AID 2018). Conditions: AlphaScreen in vitro SUMOylation assay; at 35 µM; hits give high values.
Turning to `Cc1ccc(-c2cc(C(=O)N/N=C/c3ccc([N+](=O)[O-])o3)c3ccccc3n2)o1`, the inhibition is 30.3% (inactive).

For `Nc1c(N2CCOCC2)cc(Cl)c2nonc12`, the inhibition was -2.8% (inactive). Regarding `CCOC(=O)c1ccc(N2C(=O)c3n[nH]c(-c4ccco4)c3C2c2ccc([N+](=O)[O-])cc2)cc1` (stereo unspecified), the inhibition is 34.2% (inactive).

On to `CN(C)C=Nc1ccc2nn(-c3ccccc3)nc2c1`, for which the inhibition was -10.8% (inactive). Regarding `COc1ccc2oc(=O)c(C(=O)NCC3CCCO3)cc2c1` (stereo unspecified), the inhibition was -13.9% (inactive). The result for `Cc1[nH][nH]c(=O)c1C(c1ccc(-c2ccccc2C(=O)O)o1)c1c(C)[nH][nH]c1=O` reads 66.6% (active); that for `O=[N+]([O-])c1c(NCCCO)cc(Sc2nc3ccccc3s2)c2nonc12`, 37.6% (inactive). As to `O=C(Nc1ccccc1)Nc1ccno1`, the inhibition is -7.1% (inactive). Regarding `O=C(Cc1cccc2ccccc12)NN1C(=O)/C(=C\c2cccnc2)SC1=S`, the inhibition was 29.3% (inactive).

Consider `CC1=NN(c2ccccc2)C(=O)/C1=C\c1ccc(Br)s1`, for which the inhibition was 75% (active).

Take `N#CC1=C(SCC(=O)NC23CC4CC(CC(C4)C2)C3)NC(=O)C(C#N)C12CCCCC2` (stereo unspecified): the inhibition is -21.2% (inactive).

As to `COc1cc(OC)c(C2Nc3cccc4cccc(c34)N2)c(OC)c1`, the inhibition was 91.3% (active).

For `COc1ccc(-n2c(N)c(C(=O)NCc3ccco3)c3nc4ccccc4nc32)cc1OC`, the inhibition is 33.2% (inactive).

Take `Nc1ccc(N2CCCCC2)c2nonc12`: the inhibition is 78.2% (active). On to `O=C(CNc1cccc2ccccc12)c1ccc([N+](=O)[O-])cc1`, for which the inhibition was 26.3% (inactive). Turning to `CN(C)S(=O)(=O)c1cc(NC(=O)CNCc2ccccc2)ccc1Cl`, the inhibition was -19.5% (inactive).

On to `Cc1cc(=O)n2[nH]c(N)c(N=Nc3ccccc3)c2n1`, for which the inhibition is 23.6% (inactive). As for `CCC(NC(=O)Cc1c(C)c2c(cc(C)c3c(C)c(C)oc32)oc1=O)C(=O)O` (stereo unspecified), the inhibition was 26.9% (inactive). With `N#CC(C(=O)NC1CC1)c1nc2ccccc2nc1N1CCCC1` (stereo unspecified), the inhibition was 29% (inactive).

For `Cc1ccc(S(=O)(=O)NNC(=O)Nc2cccc3ccccc23)cc1`, the inhibition is 9.6% (inactive). As for `N#Cc1cnn2c(-c3ccccc3)ccnc12`, the inhibition was 3.3% (inactive).

Regarding `S=C(Nc1ccc(Cl)cc1)Nc1cccc2cnccc12`, the inhibition was 42.2% (active). `O=c1c(=Nc2ccccc2O)c(=O)c2ccccc12`: the inhibition was 9.9% (inactive). Regarding `Cc1ccc(-c2nc3cc(N)ccc3o2)cc1`, the inhibition was 11.5% (inactive). Turning to `COc1ccc2c(c1)Cc1sc(NC(=O)c3cccs3)nc1-2`, the inhibition was 51.9% (active). Turning to `Cc1ccc(-n2c(SCC(=O)Nc3ccc4c5c(cccc35)CC4)nc(O)cc2=O)cc1`, the inhibition is 30.4% (inactive). In the case of `Cc1ccc(N2CSC3=C(C#N)C(c4cccs4)CC(=O)N3C2)cc1` (stereo unspecified), the inhibition is 38.3% (inactive).

Turning to `O=C1C(NS(=O)(=O)c2cccs2)=C(N2CCN(c3cccc(C(F)(F)F)c3)CC2)C(=O)c2ccccc21`, the inhibition is 88.2% (active). With `O=C(O)CCCN1C(=O)/C(=C/C=C/c2ccco2)SC1=S`, the inhibition is 100% (active). For the compound `O=C(NCCNc1ccc2ccccc2c1)c1cccn2c(=O)c3sccc3nc12`, the inhibition was 23.7% (inactive). Take `C=CCn1c(N)c(C(=O)Nc2cccc(C)c2)c2nc3ccccc3nc21`: the inhibition is 8.9% (inactive).

For the compound `CC1CCCN(C2=C(NS(=O)(=O)c3ccc(Br)cc3)C(=O)c3ccccc3C2=O)C1` (stereo unspecified), the inhibition is 55.3% (active). As to `NNC(=O)c1oc2nc(-c3ccco3)cc(-c3ccco3)c2c1N`, the inhibition was 56.6% (active). Turning to `Cc1ccc(NC(=S)Nc2ccc3cn[nH]c3c2)cc1`, the inhibition is 30.2% (inactive). The result for `CN(C(=O)CSc1nnc(NCc2ccccc2)s1)C1CCS(=O)(=O)C1` (stereo unspecified) reads 12.1% (inactive); that for `CCC(=O)c1ccccc1OCCSc1nc(C)cc(=O)[nH]1`, 10.6% (inactive); that for `O=c1cc(-c2ccc(F)cc2)[nH][nH]1`, 24.9% (inactive).

Turning to `CCOc1ccc2c(c1)C(NC(C)=O)C(=O)N2CCN1CCOCC1` (stereo unspecified), the inhibition is 95.9% (active). The result for `Cc1cc(-c2csc(N)n2)c(C)n1Cc1ccco1` reads 21.9% (inactive). The result for `COCCN(CCOC)c1nc(N)c2c(N)nc3c(c2c1C#N)CC(=O)N3Cc1ccc(Cl)cc1` reads 11.2% (inactive).

Consider `Nc1ccc(N(CCO)CCO)cc1`, for which the inhibition was 38.6% (inactive). With `CC(=O)OCCCNc1cc(SCc2ccco2)c2nonc2c1[N+](=O)[O-]`, the inhibition was 40.6% (inactive). As to `Cc1c(C)c2cc(Cl)c(O)c(CN3CCN(C)CC3)c2oc1=O`, the inhibition was -1% (inactive). Take `Cc1ccc(-n2c(SCC(=O)N/N=C/c3ccccc3C(=O)O)nnc2-c2ccc(Cl)cc2)cc1`: the inhibition was 3.5% (inactive).

Turning to `CC(C)c1ccccc1NC(=O)COc1ccc(C(=O)NCCc2ccccc2)cc1`, the inhibition was 26.7% (inactive). Take `O=C(NCc1ccccc1)Nc1cccn(Cc2c(F)cccc2Cl)c1=O`: the inhibition was -15.7% (inactive). As to `N#Cc1cc2ccc(N3CCOCC3)cc2cc1C#N`, the inhibition is -11.7% (inactive). Turning to `O=C(O)/C=C/C(=O)Nc1ccc2c(c1)NC(=O)CO2`, the inhibition is 13.1% (inactive). The result for `Cc1cc(C)cc(NC(=S)Nc2cccc3ccccc23)c1` reads 4% (inactive); that for `S=C(Nc1cccc(Cl)c1)Nc1ccc2cn[nH]c2c1`, 7.2% (inactive). The result for `Cc1[nH]n(-c2ccccc2)c(=O)c1C(c1ccc(C(=O)O)cc1)c1c(C)[nH]n(-c2ccccc2)c1=O` reads 41.6% (inactive). Regarding `CC(C)c1ccc(S(=O)(=O)/N=C2/C=CC(=O)c3ccccc32)cc1`, the inhibition was 102% (active). Turning to `Oc1ccc(NCc2ccccc2OCc2ccccc2F)cc1`, the inhibition is 88.9% (active). As to `CCC(NC(=O)Nc1ccc(O)cc1)(C(F)(F)F)C(F)(F)F`, the inhibition is -10.3% (inactive). With `Cc1cc(C)c(S(=O)(=O)/N=C2/C=C(SCC(=O)O)C(=O)c3ccccc32)cc1C`, the inhibition was 95.8% (active).

For `COc1cccc(C(c2c(C)[nH]n(-c3ccccc3)c2=O)c2c(C)[nH]n(-c3ccccc3)c2=O)c1OC`, the inhibition is 89.3% (active). The result for `N#CC(c1nc2ccccc2nc1N1CCCC1)S(=O)(=O)c1ccccc1` (stereo unspecified) reads 66.7% (active). The result for `CCOc1ccc(C=Nc2cccc3ncccc23)cc1` reads 23.5% (inactive). For the compound `Cc1ccc(S(=O)(=O)c2c(N)n(/N=C/c3ccco3)c3nc4ccccc4nc23)cc1C`, the inhibition is 26.1% (inactive). The result for `COc1ccc(C2C(C(C)=O)=C(O)C(=O)N2C)c(OC)c1` (stereo unspecified) reads -14.2% (inactive); that for `C[n+]1cccc2cccc([O-])c21`, 101% (active); that for `CCOc1ccc(S(=O)(=O)N2CCCC(C(=O)NCc3ccco3)C2)cc1` (stereo unspecified), 4.2% (inactive).

In the case of `C=CCNC(=O)c1c(N)n(-c2cccc(S(N)(=O)=O)c2)c2nc3ccccc3nc12`, the inhibition is 2% (inactive). `Cc1nn(-c2ccccn2)c2c1C(=O)C(Br)CC2` (stereo unspecified): the inhibition was 97.2% (active). In the case of `Cc1ccc(NC2=CC(=O)CC(c3ccco3)C2)c(N)c1` (stereo unspecified), the inhibition was 20.2% (inactive). The result for `O=C(Nc1ccccc1)Oc1ccc[nH]c1=O` reads 10.3% (inactive); that for `O=C(NCc1ccccc1)Nc1cccn(Cc2ccc(Cl)cc2)c1=O`, -10.4% (inactive); that for `COC(=O)c1cc2c(C)[nH]c(C)c2cc(C(=O)OC)c1=O`, 13.6% (inactive). As for `O=C(c1cccn2c(=O)c3cc(Cl)ccc3nc12)N1CCOCC1`, the inhibition is 5.9% (inactive). With `O=C(O)/C=C/c1cn(-c2ccccc2)nc1-c1cc2ccccc2o1`, the inhibition is 10.4% (inactive). For the compound `COc1ccc(-c2ccnc3nc(/N=C/N(C)C)nn23)cc1`, the inhibition is -8.3% (inactive).

Turning to `O=C1S/C(=C\C=C\c2ccco2)C(=O)N1c1ccc(O)cc1`, the inhibition was 40.4% (inactive).

As to `Cc1cccc(N(C)C(=O)c2cc3c(=O)[nH]c4ccc(C)cc4c3s2)c1`, the inhibition was 37.8% (inactive). As for `Cc1ccccc1S(=O)(=O)Nc1nc2ccccc2nc1N1CCc2ccccc2C1`, the inhibition is -43.2% (inactive).

As for `CCc1cc2c(=O)nc3n(c2s1)Cc1ccccc1/C3=C(/O)c1cccc([N+](=O)[O-])c1`, the inhibition was 16.9% (inactive). The result for `O=C(NCc1ccccc1)Nc1cccn(Cc2ccccc2F)c1=O` reads -5% (inactive); that for `O=C(O)CCCCCNc1ccc2nsnc2c1[N+](=O)[O-]`, -10.2% (inactive). Consider `Cn1c(C(=O)N2CCN(C(=O)c3ccco3)CC2)cc2c(=O)n3ccccc3nc21`, for which the inhibition is -14.7% (inactive). The result for `COc1cc2c(C#N)c(N3CCN(c4ccccc4OC)CC3)nc(N)c2c(N)n1` reads 19.7% (inactive); that for `NC(N)=N/N=C/c1cc([N+](=O)[O-])ccc1O`, -9.1% (inactive); that for `NNC(=O)c1oc2nc(-c3cccs3)cc(-c3ccco3)c2c1N`, 43.3% (active). `Cc1cccn2c(=O)c3cc(C(=O)NC4CCCCCC4)sc3nc12`: the inhibition was 33.8% (inactive). Turning to `COCCN(CCOC)S(=O)(=O)c1ccc(C(=O)Nc2nc3c(s2)CCc2ccccc2-3)cc1`, the inhibition is 30.1% (inactive). With `Cc1ccc(NC(=S)Nc2cccc3ccccc23)cc1`, the inhibition was 19.1% (inactive). In the case of `CN(C)c1cccc2c(S(=O)(=O)Nc3ccccn3)cccc12`, the inhibition is 69.7% (active). Consider `COc1ccc2nc(/C(C#N)=C\c3ccc(C(=O)O)cc3)[nH]c2c1`, for which the inhibition was 21.7% (inactive). On to `COc1ccc2nc3ccccc3nc2c1N`, for which the inhibition is 66.5% (active).

In the case of `CCOC(=O)N1CCC(c2cc(=O)n(-c3ccccc3)[nH]2)CC1`, the inhibition was 16.1% (inactive). `O=[N+]([O-])c1cc(Cl)cc(/C=N/NC(=S)Nc2ccc(S(=O)(=O)N3CCOCC3)cc2)c1O`: the inhibition was 102% (active).

`S=c1[nH]nc(-c2ccncc2)n1/N=C/c1ccccc1Cl`: the inhibition is 20.2% (inactive).

On to `C#CCOc1ccc(/C=C2/C(=O)N(c3cccc(C(=O)O)c3)N=C2C)cc1OC`, for which the inhibition is 55.9% (active). For `Cc1cccc(S(=O)(=O)C(C#N)c2nc3ccccc3nc2N2CC(C)OC(C)C2)c1` (stereo unspecified), the inhibition was 3.9% (inactive).

As for `NC(=O)C1CCN(C2=C(NS(=O)(=O)c3ccccc3)C(=O)c3ccccc3C2=O)CC1`, the inhibition was 35.9% (inactive). The result for `CN(Cc1ccco1)C(=O)c1cc2c(s1)-c1ccc(Cl)cc1S(=O)(=O)C2` reads 11.3% (inactive); that for `CN(C)/C=C1/Oc2c(ccc3ccccc23)C1=O`, -1.2% (inactive). As for `CCCCCCCC1(C)NC(=O)N(CC(=O)Nc2cc(C)on2)C1=O` (stereo unspecified), the inhibition is 2.5% (inactive).

On to `COCCCNC(=O)c1c(N)n(-c2ccccc2)c2nc3ccccc3nc12`, for which the inhibition is -25.1% (inactive). For the compound `O=C(NC(=S)Nc1cccc2c(O)cccc12)c1cccc(Br)c1`, the inhibition is 52.7% (active). For `COc1cccc(-c2[nH]nc3c2C(c2ccsc2)C(C#N)=C(N)O3)c1` (stereo unspecified), the inhibition is 24.1% (inactive). Regarding `Cc1cc2c(NC(=O)Nc3ccc(F)cc3)cccc2nn1`, the inhibition is 10.5% (inactive).

As to `COCCCn1c(C(=O)N2CCOCC2)cc2c(=O)n3ccccc3nc21`, the inhibition is 2.8% (inactive).

The inhibition is the change of the read-out against control, counted positive when it falls.
